esBAF inh – blocks esBAF chromatin remodeling in mouse ES cells; Bmi1-luciferase knock-in reporter, 24 h; 100% = twice the neutral-well signal; reporter increase, % at 12.5 µM; 2% of 350,000 active; AID 602393; in the data active means activation above about 40%; inconclusive means no clear call, values can overlap the other calls;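 further: 0% = median of the plate's neutral control wells and 100% = double that signal; a rise in the Bmi1 reporter signal indicates esBAF inhibition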
C2C12 statin – suppression of simvastatin myotoxicity; C2C12 myotubes + simvastatin, ATP luminescence, 48 h; scaled: DMSO 0, geranylgeraniol control 100; rescue of ATP level, % at 7.49 µM; 0.78% of 330,000 active; AID 602340;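 active means mean ATP rescue above about 67%, or every replicate alone reaching that limit, limit read from the data, passing the limit was not always enough; inconclusive means no clear call, values can overlap the other calls; inactive means mean under the limit and some replicate under it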;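 further: myotubes were challenged with 10 µM simvastatin during compound exposure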
MITF TRPM1 HTS – MITF TRPM1 promoter activation in melanoma cells. SK-MEL-5 TRPM1-promoter luciferase, 24 h; % of positive control, neutral wells = 0. activation, % at 12.5 µM. 0.75% of 300,000 active. AID 588334;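 active means mean activation of at least 80% with every replicate also reaching 80%; inconclusive means mean reaches 80% but some replicate falls short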;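 further: 0% = neutral control wells and 100% = parthenolide positive control wells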
Wnt bcat act – Wnt/beta-catenin pathway activation. activation, % at 9.35 µM. 1.2% of 300,000 active. Wnt/beta-catenin reporter cell assay, activator, plate reader; in the data active means activation above about 30%, passing the limit was not always enough; inconclusive means no clear call, values can overlap the other calls;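 further: 0% = neutral control wells and 100% = positive control wells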
Rtt109 Vps75 – inhibitors of Candida albicans Rtt109/Vps75 histone acetyltransferase; Q5AAJ8; purified Rtt109/Vps75, ThioGlo CoA-SH fluorescence, 4 h; inhibition, % at 34.9 µM; 0.16% of 330,000 active;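 active means inhibition of at least 50% in every replicate; inconclusive means best replicate reaches 50% inhibition but some replicates fall short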
Target sequence (Q5AAJ8 whole entry, looked up): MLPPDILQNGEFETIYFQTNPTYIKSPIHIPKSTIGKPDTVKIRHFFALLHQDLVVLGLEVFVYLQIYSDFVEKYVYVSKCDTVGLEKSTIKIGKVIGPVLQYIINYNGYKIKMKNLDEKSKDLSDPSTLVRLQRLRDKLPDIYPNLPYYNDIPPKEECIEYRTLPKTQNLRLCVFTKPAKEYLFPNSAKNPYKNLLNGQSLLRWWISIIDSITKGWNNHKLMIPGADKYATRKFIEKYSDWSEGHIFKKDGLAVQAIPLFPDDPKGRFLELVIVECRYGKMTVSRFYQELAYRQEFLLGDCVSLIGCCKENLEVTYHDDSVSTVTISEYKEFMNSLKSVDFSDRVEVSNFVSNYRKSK
Numbers without * were called inactive; ? = inconclusive; . = no result shown. The list is not random: actives were taken first. Their share in the collection is about 3.1%.

SMILES	esBAF inh	C2C12 statin	MITF TRPM1 HTS	Wnt bcat act	Rtt109 Vps75
C/C(Cn1nnc([N+](=O)[O-])n1)=N\NC(=O)c1ccccc1	9.6	43.1	-34.3	1.2	4.3
COc1ccc(S(=O)(=O)N(C)C[C@H]2Oc3c(NS(=O)(=O)c4c(C)noc4C)cccc3C(=O)N([C@H](C)CO)C[C@H]2C)cc1	8.3	0.2	.	.	.
Cc1ccc(S(=O)(=O)N(C)C[C@H]2Oc3ccc(NC(=O)Nc4c(C)noc4C)cc3C(=O)N([C@H](C)CO)C[C@@H]2C)cc1	4.1	15.5	.	.	.
C[C@@H]1CN([C@@H](C)CO)C(=O)c2cc(Br)cnc2O[C@H]1CN(C)C(=O)C1CCC1	.	6.6	.	.	.
Cc1ccc(S(=O)(=O)c2cccc(S(=O)(=O)N3CCCC3)c2)cc1S(=O)(=O)N1CCCC1	2.9	90.3*	?	4.7	-1.5
C[C@@H]1CN([C@@H](C)CO)C(=O)c2cc(NS(=O)(=O)c3cn(C)cn3)ccc2O[C@@H](C)CCCCO[C@@H]1CN(C)Cc1ccc(C(F)(F)F)cc1	-6.3	.	.	.	.
C=CCn1c(C)cc(C(=O)COC(=O)c2cncc(Br)c2)c1C	20.2	1.2	92.8*	-3.2	-0.5
COC(=O)[C@@H]1[C@@H](CO)[C@@H]2Cn3c(cccc3=O)[C@@H]2N1C(=O)C1CC1	2.7	14.9	.	.	.
O=C(CC1CC1)N[C@H]1CC[C@@H](CCNS(=O)(=O)c2ccc(Cl)cc2)O[C@H]1CO	-1.5	1.5	.	.	.
O=C(NNC(=O)C12CC3CC(CC(C3)C1)C2)c1ccccn1	.	.	.	6.1	-10.6
NNc1nc(-c2ccccc2Cl)nc2sc3c(c12)CCCC3	.	.	49.9	45.9*	45.5
Clc1ccc(Cl)c(-c2nc(-c3ccncc3)no2)c1	39.5	-2.2	.	7.7	-1.6
Clc1cccc(Cl)c1C1=NOC(c2nnc(-c3ccccc3)o2)C1 (configuration not stated)	50.2*	16.6	70.1	15.4	0.0
Cc1cc(C)c2c(N)c(C(=O)Nc3ccc(F)cc3)sc2n1	26.0	1.8	52.2	51.0*	-0.9
Cc1ccc(C)c(OCc2nnc(N)s2)c1	.	.	-10.9	.	14.4
Cc1ccc(NC(=O)C2CC(=O)N(c3ccc4c(c3)OCCO4)C2)nc1 (configuration not stated)	.	-1.2	0.6	13.8	-1.5
CCc1cc(CNC(=O)CCc2nnc(CCCc3ccccc3)o2)on1	57.1*	-5.0	89.2*	43.5*	-3.8
COc1ccc(CN(C)C[C@H]2OCCCC[C@@H](C)Oc3ccc(NS(=O)(=O)c4cccs4)cc3C(=O)N([C@@H](C)CO)C[C@H]2C)cc1	-1.1	.	.	.	.
CC(=O)c1ccc(Oc2ccc(C(C)=O)cc2)cc1	42.0*	21.5	32.2	15.3	2.9
Cc1ccc(NC(=O)Cn2nnc(-c3ccc4c(c3)OCO4)n2)cc1F	-10.7	0.7	4.1	0.4	-6.1
C#CCCC(=O)c1ccccc1/C=[N+](\[O-])c1ccccc1	15.8	6.5	-11.8	4.0	-0.2
O=C(Nc1nccs1)c1ccc(Cl)s1	52.0*	-8.5	41.3	14.0	-5.0
CN(C)c1ccc(-c2nnn(Cc3ccccc3Br)n2)cc1	93.7*	10.2	55.5	8.5	-4.6
CC1(C)CC(=O)C=C(c2ccc(-c3ccccc3)cc2)C1=O	77.8*	-8.3	.	-1.8	.
Clc1ccccc1OCc1nc(-c2ccc(Br)o2)no1	54.4*	-40.3	.	15.8	-2.3
SMILES	esBAF inh	C2C12 statin	MITF TRPM1 HTS	Wnt bcat act	Rtt109 Vps75
C[C@@H]1CCCCO[C@H](CN(C)C(=O)c2ccccc2)[C@H](C)CN([C@H](C)CO)C(=O)c2cc(NS(C)(=O)=O)ccc2O1	1.6	-1.0	.	.	.
COc1ccc(NC(=S)Nc2ccccn2)c(OC)c1	69.1*	-30.3	.	54.9*	5.3
O=C(CSc1ncn(-c2ccccc2)n1)Nc1ccc2c(c1)OCCO2	-2.4	100.9*	-3.5	0.5	4.7
Cc1ccccc1Nc1nc(N)nc(CCl)n1	.	.	.	2.7	-7.5
Cc1cccc2nc(=S)n(C(=O)c3ccco3)n12	74.5*	4.2	58.2	.	-5.2
Cc1cc(C(=O)CN2C(=O)NC3(CCCCC3C)C2=O)c(C)n1Cc1cccs1 (configuration not stated)	.	.	91.8*	65.5*	33.9
Fc1cccc2sc(Nc3nc4ccccc4s3)nc12	?	-2.2	29.3	36.3*	-0.6
N#C[C@H]1[C@@H](c2ccc(-c3cccc(F)c3)cc2)[C@H](CO)N1C(=O)NC1CCCC1	2.2	-23.8	.	.	.
C[C@H](NC(=O)C[C@H]1C[C@H]2c3cc(NC(=O)Cc4ccncc4)ccc3O[C@H]2[C@@H](CO)O1)c1ccccc1	-2.7	-1.7	.	.	.
O=C(Nc1csc([N+](=O)[O-])c1)Nc1ccccc1Cl	.	.	.	26.8	-1.1
Cc1cccc(/C(N)=N/OC(=O)c2ccc(Br)o2)c1	.	.	57.8	46.5*	-2.2
CC(=O)c1ccc(OCc2cc(C(=O)N(C)Cc3cc(C)no3)no2)cc1	61.7*	11.1	33.2	4.4	-16.9
Cc1noc(C)c1NC(=O)N(C)C[C@@H]1OCCCC[C@H](C)Oc2ccc(NS(=O)(=O)c3cn(C)cn3)cc2C(=O)N([C@@H](C)CO)C[C@@H]1C	2.7	-2.3	.	.	.
CO[C@@H]1CN(C)C(=O)c2ccc(NC(=O)NC(C)C)cc2OC[C@@H](C)N(CC2CC2)C[C@H]1C	-0.9	-0.5	.	.	.
CN(C)c1ccc(N=Nc2ccc3ncccc3c2)cc1	-49.3	-23.3	14.9	2.6	-1.5
C[C@H](CO)N1C[C@H](C)[C@@H](CN(C)Cc2ccc(Cl)c(Cl)c2)Oc2c(NC(=O)Nc3ccc(C(F)(F)F)cc3)cccc2C1=O	3.8	.	.	.	.
C[C@@H]1CCCCO[C@H](CN(C)CC2CCCCC2)[C@H](C)CN([C@H](C)CO)C(=O)c2cc(NS(=O)(=O)c3cccs3)ccc2O1	2.2	.	.	.	.
Cc1cccc(-n2cnc(C(=O)NC3CCCCCC3)c2)n1	68.1*	-61.4	?	.	2.5
CCc1ccc(Nc2ncccc2C#N)cc1	27.9	8.8	50.8	.	-16.7
OC1CCCN(c2c3c(nc4cc(-c5cccc(F)c5)nn24)CCCC3)C1 (configuration not stated)	.	.	87.0*	14.0	12.3
Cc1c(CC(=O)NC(C)C)c(=O)oc2cc3c(cc12)CCC(C)(C)O3	49.0*	-17.0	74.6	19.7	-5.0
O=C(c1ccco1)N(Cc1ccco1)c1ccc(O)cc1	-5.6	118.4*	-0.5	.	-11.9
Cc1ccnc(NC(=O)c2ccc(Br)s2)c1	0.0	-2.2	50.1	34.9*	-3.3
CS(=O)(=O)c1ccc2nc(NC(=O)c3cc4ccccc4o3)sc2c1	67.5*	-21.5	31.2	16.5	2.0

Screening data (PubChem BioAssay)
